Bioassay records (PubChem)
Only some compounds are listed: those with a hit (about 21% of all), similar ones and a draw of the others.
HCV inhibitor – inhibitors of hepatitis C virus infection; 3.4% of 340,000 active; Potency, µM (doses to about 41.8 µM), without a hit: at the highest dose activity change, negative = inhibition, most hits filed as inhibitors; Huh7.5.1 HCVcc-Cre infection, luciferase reporter, 44 h; AID 651820; also: potency is read from the fitted curve at half-maximal effect; % is scaled to controls: 0 for no effect and ±100 for the full control effect
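A cell-based infection assay in which seeded cells (1,000 per well) receive test compound after 4 h, are inoculated with HCVcc-Cre at approximately 0.5 moi, and are incubated 44 h before luminescence detection.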
Shiga toxin inh – Shiga toxin inhibition; Vero cells, Shiga toxin protein synthesis inhibition reporter; inhibition, % at 38.7 µM; 9.2% of 290,000 active; in the data active = inhibition mostly above about 28%, no sharp cut-off; inactive = mostly below about 43%; also: 0% is about no effect
Pf growth 96h – inhibits malaria parasite growth, 96 h; P. falciparum luciferase reporter growth, 96 h; Potency, µM (highest dose often 28.7 µM), inactives show top-dose activity change, negative = inhibition, actives largely listed as inhibitors; 6.9% of 320,000 active; AID 504834; also: potency is read from the fitted curve at half-maximal effect; % is scaled to controls: 0 for no effect and ±100 for the full control effect
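Parasite growth measured via integrated firefly luciferase reporter in P. falciparum. Infected erythrocytes at 2% hematocrit, 0.05% parasitemia final were treated 96 hours at 37 C under 5% CO2, and luminescence was read.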
CHX counter – counter-screen hit for Shiga toxin inhibitors, cycloheximide | cell reporter, cycloheximide protein synthesis inhibition counterscreen | max response, % | 12% of 300,000 active | AID 2314; in the data active = max response mostly above about 13%, no sharp cut-off; inactive = mostly below about 14%; also: read at 38.3 µM for the half of the compounds with a filed dose; 0% is about no effect
Pf growth 48h – P. falciparum growth inhibition at 48 hours (one generation); 5.9% of 310,000 active; Potency, µM (series often up to 28.7 µM), inactives show at the highest dose activity change, negative = inhibition, hits mostly inhibitors; P. falciparum luciferase growth in erythrocytes, 48 h; also: potency is read from the fitted curve at half-maximal effect; % is scaled to controls: 0 for no effect and ±100 for the full control effect
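Parasite viability was followed by luminescence of a genomically integrated firefly luciferase. Cultures held 0.1% parasitemia at 2% hematocrit (final), incubated under 5% CO2 at 37 C.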
HCMV inh – inhibitors of human cytomegalovirus; HFF cells, HCMV-luciferase reporter, 72 h; active compounds read low; activity change, negative = inhibition, % at 57.5 µM; 4.5% of 410,000 active; in the data active = activity change below about -60%; inconclusive = no clear call, values can overlap the other calls; inactive = above about -39%; also: % is scaled to controls: 0 for no effect and ±100 for the full control effect
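After 16 h attachment at 37C, HFF cells received test compound and HCMV-luciferase (1 PFU/cell); reporter luminescence read 72 h later, data normalized against buffer-only and known inhibitor Salinomycin.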
Starred values were filed as active, the others as inactive; ? = inconclusive; . = no result given; [ ] = dose if it differs, or a comment. Unless noted, calls follow the shape of the dose curve; as a rule, active = well fitted inhibition curve with a large enough effect; inconclusive = small, poorly fitted or top-dose-only effect, or another doubt; inactive = no such curve, though single readings can be large or run the other way.

SMILES | HCV inhibitor | Shiga toxin inh | Pf growth 96h | CHX counter | Pf growth 48h | HCMV inh
CN(CCc1cn[nH]c1)Cc1nc(Cc2ccccc2)no1 | 1% | 6 | ? | -2 | 10% | -36
Cc1ccc(NC(=O)NCCCN2CCCC2=O)cc1C | -4% | 33 | 140% | 11 | 44% | 29
Nn1c(Nc2ccccc2)nc2ccccc21 | 8% | 58* | 53% | 36* | 163% | -18
CCCc1cc(C(=O)Nc2sc(C)c(CC)c2C#N)no1 | -28% | 40 | 0% | 13* | -3% | 30
CCCNC(=O)c1nn2cc(Br)cnc2c1Cl | -5% | -2 | -4% | 20 | 40% | -12
Oc1ccc(-c2nccc(-c3cccs3)n2)cc1 | ? | 133* | 98% | 58* | 92% | 280
COc1ccc(/C=N/NC(=O)CN(C)S(=O)(=O)c2ccc(NC(C)=O)cc2)cc1 | 16% | -12 | 2% | -1 | ? | ?
COc1ccc(CNC(=O)C[C@H]2C[C@H](C(=O)N3CCCCC3)[C@@]3(C)c4[nH]c5ccc(Cl)cc5c4CCN3C2=O)cc1OC | 14µM* | . | . | . | . | -24
Cc1n[nH]c(C)c1S(=O)(=O)N1CCN(c2ccccn2)CC1 | 14% | -11 | 36% | -5 | -4% | -3
Cc1ccc(-c2csc3ncnc(N4CCN(Cc5ccccc5)CC4)c23)cc1 | ? | -5 | ? | 1 | ? | -9
CC1CCN(c2ccc(C(F)(F)F)cc2N)CC1 | 21% | 34 | -3% | 17* | 19% | -18
O=C(c1cc2c(s1)CCCC2)N1CCN(C(=O)C2CCCO2)CC1 (stereo not drawn) | 7% | 14 | . | 12 | 28% | 18
CNC(=O)COC(=O)CCC(=O)c1cccs1 | 5% | 39 | 8% | 1 | 0% | 47
Cc1ccc(S(=O)(=O)N/N=C/c2cccc3nccnc23)cc1 | 0% | -9 | -7% | 0 | -2% | -5
CCCCN(C)S(=O)(=O)c1ccc(C(=O)N(CCN(C)C)c2nc3ccc(C)cc3s2)cc1 | 14% | 44* | 46% | 20* | 11% | -35
CNc1cc(N2CCCC2)ccc1[N+](=O)[O-] | 25µM* | -5 | -2% | 8 | 25% | 10
Cc1[nH]c2ccccc2c1C(=O)CNc1nccs1 | 22µM* | 38 | ? | 8 | -27% | 26
CCOC(=O)C1CCN(C(=O)c2nn(-c3ccc(C)cc3)c(=O)n(C)c2=O)CC1 | . | . | . | . | . | 11
Cn1c(=O)oc2ccc(S(=O)(=O)Nc3ccc(Cl)cc3[N+](=O)[O-])cc21 | . | . | . | . | . | -62*
Cc1nnc(N2CCN(c3ccccc3F)CC2)c2c1nnn2Cc1ccc(F)cc1 | . | . | . | . | . | 5
Nc1nc(N)c2cc(CNc3ccc(Cl)c(Cl)c3)ccc2n1 | . | . | . | . | . | -69*
CCc1ccc([C@@H]2CC(=O)[C@@H]3CN(S(=O)(=O)c4ccc(Cl)cc4)[C@H](c4ccc(C)cc4)C[C@@H]3N2S(=O)(=O)c2ccc(C)cc2)cc1 | . | . | . | . | . | -1
O=C(NCc1ccncc1)C12CC3CC(CC(Cl)(C3)C1)C2 | 3% | -7 | 4% | -7 | -6% | 2
Nc1cc(C(F)(F)F)ccc1NCCc1ccccn1 | 4% | 35 | ? | 12 | . | -32
CC(C)CCN1CCC(n2nccc2NC(=O)c2ccc3c(c2)OCO3)CC1 | 6% | -3 | 14% | 2 | 23% | -24
SMILES | HCV inhibitor | Shiga toxin inh | Pf growth 96h | CHX counter | Pf growth 48h | HCMV inh
COc1ccc(C2C(C#N)=C(N)Oc3n[nH]c(C)c32)cc1Cn1nc(C)c([N+](=O)[O-])c1C (stereo not drawn) | ? | -2 | ? | -1 | -14% | -31
Cn1cnnc1Sc1ccc(C(=O)NCCC(c2ccccc2)c2ccccc2)cc1[N+](=O)[O-] | ? | 17 | ? | 0 | 8.3µM* | ?
Cc1nc(-c2ccc(NC(=O)c3ccc(Br)o3)cc2)cs1 | ? | 114* | 21% | 56* | 175% | -12
CCCCOc1ccc(S(=O)(=O)Nc2cc(OC)ccc2OC)cc1 | 10µM* | 10 | 57% | 12 | 5% | ?
CCOC(=O)C1(Cc2cccc(Cl)c2)CCCN(C(=O)c2occc2C)C1 (stereo not drawn) | -30% | 26 | ? | 14 | -23% | -17
C/C(=N\NC(=O)c1ccccc1)c1ccc(NC(=O)c2cccs2)cc1 | ? | 106* | 99% | 23* | 103% | 24
COc1ccc(NC(=O)CCC(=O)c2cccs2)cc1S(=O)(=O)Nc1ccc(Cl)cc1 | -21% | 2 | 5% | 8 | 11% | 68
